# From PubChem BioAssay AID624418 (National Center for Advancing Translational Sciences (NCATS), 2012)
# Screen size: about 410,000 compounds; about 530 (0.13%) were called active. Where a call stands in place of a potency, no number is given. About 5% were inconclusive and are not listed. The call rests on the fitted dose curve; in most records, active means well fitted inhibition curve with a large enough effect; inconclusive means small, poorly fitted or top-dose-only effect, or another doubt; inactive means no such curve, though single readings can be large or run the other way. Many of the other results were omitted from the sample, so actives are more common in it than they were.
# Assay: qHTS of GLP-1 Receptor Inverse Agonists: Cytotox Screen;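 further: loss of luciferase light is scored as toxicity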
# Settings: HEK293 cAMP-luciferase reporter cells, luminescence, 24 h; series mostly up to 38.3 µM
# Text: The overall goal of this project was to develop a novel assay for discovering small molecule ligands for class B1 G protein-coupled receptors (GPCRs). Very few agonists (or inverse agonists) with generally weak activity for this entire group of physiologically important receptors are known to date. To establish proof-of-principle that this critical bottleneck can be overcome with a suitable screening approach, our studies focused on the class B1 receptor for glucagon-like peptide-1 (GLP-1R), a potential therapeutic target for diabetes and neurodegenerative disease.
# The assay was developed using a cell-based functional readout. Toward this goal, stably transfected HEK293 cell clones were established that co-express (i) a cAMP-responsive luciferase reporter gene, and (ii) constitutively active GLP-1R that upon ligand interaction inhibit (inverse agonists) the luciferase activity. In addition, two control cell lines were developed: (i) one that express only the cAMP-responsive reporter gene to enable initial exclusion of GLP-1R independent effects of candidate probes; and (ii) one with the reported gene cloned with another constitutively active orphan receptor GPR119 to enable exclusion of GLP-1R independent inhibitor effects of candidate inverse agonists.
# To that end, this assay was optimized for 1536-well format and screened against the MLSMR. Then the same collection was run in this cytotoxicity assay where inhibition was the undesired outcome.
# NIH Molecular Libraries Probe Production Network [MLPCN]
# NIH Chemical Genomics Center [NCGC]
# PI Name: Martin Beinborn, Tufts Medical Center
# Six ul of cell suspension (200 cells/uL in DMEM + 10% Nu serum + 1% pen-strep) is dispensed in a white solid 1536-well plate. The plates are incubated for 12 hours at 37 deg C at 5% CO2 followed by addition of 23 nL compounds. After 24 hr incubation at 37 deg C and 5% CO2, 3 uL of luciferase assay detection reagent is added. A luminescence read is obtained on the PerkinElmer Viewlux after 12 min incubation at room temperature.
# Potency means the concentration at half of the fitted maximal effect.
row,Compound,Potency
1,CCc1ccccc1NC(=O)CSc1nnc(-c2ccccc2)c(-c2ccccc2)n1,inactive
2,CCCCN(CC)C(=O)c1c[nH]c2ccc(S(=O)(=O)Nc3cccc(OC)c3)cc2c1=O,inactive
3,Cc1ccc(C)c(N2CCN(C(=O)Cc3c(C(=O)O)c(C)cn3C)CC2)c1,inactive
4,Fc1ccc(-c2nc(Nc3cccc(Cl)c3)nc3c2COc2ccccc2-3)cc1,inactive
5,Clc1ccc(CSc2nncn3c2cc2occc23)cc1,inactive
6,O=C(Nc1ccc(Br)cc1)c1ccc(Br)c(S(=O)(=O)NCc2ccccc2)c1,inactive
7,CC(=O)Nc1ccc(NC(=O)CSc2nnc3c4cc(Br)ccc4n(C)c3n2)cc1,inactive
8,COc1ccc(-c2cc(C(F)(F)F)n3nc(-c4ccccc4)cc3n2)cc1OC,inactive
9,COc1ccc(CCNC(=O)CCCCn2c(=O)c3ccccc3n(Cc3ccccc3)c2=O)cc1OC,inactive
10,CC1=NN(C(=O)CCc2ccccc2O)C(O)(C(F)(F)F)C1 (configuration not stated),inactive
11,Cc1ccccc1CN1CCC(CNC(=O)c2cc3ccc4cccnc4c3[nH]2)CC1,inactive
12,Cc1ccc2nc(COc3cccc(NC(=O)c4ccccc4Cl)c3)cc(=O)n2c1,inactive
13,CN(C)C(=S)N=c1ssc(=S)n1Cc1ccco1,0.316 µM (active)
14,CCN1CCN(c2ncnc3c2cnn3-c2ccc(C)c(C)c2)CC1,inactive
15,COc1ccc(-c2nn3c(-c4ccc(OC)cc4)nnc3c3ccccc23)cc1,inactive
16,O=C(NCC(c1ccc2c(c1)OCO2)N1CCN(c2ccccc2)CC1)C(=O)Nc1ccccc1F (configuration not stated),inactive
17,Cc1ccc2c(c1)-c1c(cnn1CC(=O)Nc1ccccc1C#N)CO2,inactive
18,Cc1cccc(NC(=O)C2CCN(S(=O)(=O)c3c(C)noc3/C=C/c3ccco3)CC2)c1,inactive
19,Cc1cccc(C(=O)Nc2ccc(S(=O)(=O)N3CCCCC3c3cccnc3)cc2)c1 (configuration not stated),inactive
20,CC(=O)OC1=C(C(C)=O)N(Cc2ccccc2)S(=O)(=O)c2ccccc21,inactive
21,Cc1cc(NC(=O)CC(C)C)cc(-c2nc3ncccc3o2)c1O,inactive
22,COc1ccc(OC)c(NC(=O)C2CCCN(S(=O)(=O)c3ccc4c(c3)CCCC(=O)N4)C2)c1 (configuration not stated),inactive
23,O=C(NCC12CC3CC(CC(C3)C1)C2)c1cc2nc(-c3ccccc3)cc(C(F)(F)F)n2n1,inactive
24,COc1ccc(CC(=O)N2N=C(C)CC2(O)C(F)(F)F)cc1 (configuration not stated),6.31 µM (active)
25,CCCCCc1c(-c2ccc(OC)c(OC)c2)ncn1CCc1ccccc1OC,inactive
26,CC1=NN(C(=O)Cc2ccc(C)cc2)C(O)(c2cccnc2)C1 (configuration not stated),inactive
27,CCc1ccc(NC(=O)c2cc(S(=O)(=O)NC3CCCCCC3)ccc2F)cc1,inactive
